These results are taken from publication PMC5700166.

Numbering of substitutions follows the chain as printed.

Holding throughout (assay): protein-binding microarray (PBM); PBM: ~300 nM protein, 6 mM HEPES pH 7.8, 80 mM KCl, 0.5 mM EDTA, 0.5 mM EGTA, 6% glycerol, 35 ng/ul poly-dIdC, 1% milk, 1 h, room temperature; Ap Aiptasia and Nv Nematostella (sea anemones) / Co Capsaspora / Aq Amphimedon (sponge) / Dm Drosophila / Hu human; RHD is the Rel homology domain; high values mean tight binding
Holding throughout (conditions): dsDNA, one strand shown

One experiment addresses T1, GST-Ap-NF-kB RHD (Exaiptasia pallida (Aiptasia), UniProt A0A913YAJ5 2-422).
T1 sequence: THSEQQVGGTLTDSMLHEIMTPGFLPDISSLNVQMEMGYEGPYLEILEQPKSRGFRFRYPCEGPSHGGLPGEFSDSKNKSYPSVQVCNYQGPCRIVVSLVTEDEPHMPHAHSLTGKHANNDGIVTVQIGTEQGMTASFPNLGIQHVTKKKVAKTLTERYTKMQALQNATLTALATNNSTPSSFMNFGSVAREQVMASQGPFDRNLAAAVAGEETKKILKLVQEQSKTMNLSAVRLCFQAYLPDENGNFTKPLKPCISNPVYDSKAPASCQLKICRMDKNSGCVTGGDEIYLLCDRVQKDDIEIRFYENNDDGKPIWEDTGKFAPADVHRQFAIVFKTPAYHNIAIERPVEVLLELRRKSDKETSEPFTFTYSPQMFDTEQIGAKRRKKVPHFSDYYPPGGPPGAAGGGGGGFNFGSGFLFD

Experiment [1] has as its target T2, GST-Nv-NF-kB (Cys allele) (Nematostella vectensis, UniProt E5G601 2-411).
T2 sequence: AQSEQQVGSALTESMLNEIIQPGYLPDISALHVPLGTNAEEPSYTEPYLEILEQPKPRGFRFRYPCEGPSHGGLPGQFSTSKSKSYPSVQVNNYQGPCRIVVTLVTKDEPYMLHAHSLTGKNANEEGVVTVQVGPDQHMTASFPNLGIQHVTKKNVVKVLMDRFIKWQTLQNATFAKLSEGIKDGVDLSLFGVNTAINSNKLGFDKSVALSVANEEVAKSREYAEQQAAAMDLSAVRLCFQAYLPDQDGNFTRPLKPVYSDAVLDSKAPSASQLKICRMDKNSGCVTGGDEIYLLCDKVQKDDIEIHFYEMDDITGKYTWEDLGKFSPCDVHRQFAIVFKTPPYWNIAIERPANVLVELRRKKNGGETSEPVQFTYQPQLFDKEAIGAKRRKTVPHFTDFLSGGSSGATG

Experiment [2] deals with T3, GST-Nv-NF-kB (Ser allele) (Nematostella vectensis, UniProt A7UNT2 2-411).
T3 sequence: T2 sequence with Q21R, C66S, S207N, E215Q, V217A, E225K, A268E, D399E

In a further experiment the target is T4, GST-Co-NF-kB (Capsaspora owczarzaki, UniProt F1ARL5 200-546).
T4 sequence: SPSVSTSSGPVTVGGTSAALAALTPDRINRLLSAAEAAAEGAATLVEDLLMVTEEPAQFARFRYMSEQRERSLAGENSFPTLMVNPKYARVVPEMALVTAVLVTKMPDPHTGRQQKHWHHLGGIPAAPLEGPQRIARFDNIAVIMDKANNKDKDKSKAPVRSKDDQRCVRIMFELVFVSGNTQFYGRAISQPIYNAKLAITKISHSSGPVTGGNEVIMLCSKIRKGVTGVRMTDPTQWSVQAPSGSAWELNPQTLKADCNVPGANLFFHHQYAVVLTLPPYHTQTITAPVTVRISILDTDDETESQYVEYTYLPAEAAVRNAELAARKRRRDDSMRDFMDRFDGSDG

In the next experiment the target is T5, GST-Dm-Relish (Drosophila melanogaster, UniProt Q94527 99-473).
T5 sequence: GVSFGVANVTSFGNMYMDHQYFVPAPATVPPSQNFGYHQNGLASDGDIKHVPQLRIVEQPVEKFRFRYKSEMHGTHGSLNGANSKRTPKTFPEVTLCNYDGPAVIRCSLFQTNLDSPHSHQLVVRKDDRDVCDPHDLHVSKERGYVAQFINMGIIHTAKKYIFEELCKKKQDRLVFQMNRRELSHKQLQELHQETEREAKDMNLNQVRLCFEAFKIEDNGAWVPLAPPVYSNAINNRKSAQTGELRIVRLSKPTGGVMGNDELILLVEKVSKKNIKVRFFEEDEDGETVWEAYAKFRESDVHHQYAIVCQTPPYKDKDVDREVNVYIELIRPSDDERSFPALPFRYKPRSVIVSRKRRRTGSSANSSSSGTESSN

A further experiment has as its target T6, GST-Aq-NF-kB (Amphimedon queenslandica, UniProt A9Y5G7 2-389).
T6 sequence: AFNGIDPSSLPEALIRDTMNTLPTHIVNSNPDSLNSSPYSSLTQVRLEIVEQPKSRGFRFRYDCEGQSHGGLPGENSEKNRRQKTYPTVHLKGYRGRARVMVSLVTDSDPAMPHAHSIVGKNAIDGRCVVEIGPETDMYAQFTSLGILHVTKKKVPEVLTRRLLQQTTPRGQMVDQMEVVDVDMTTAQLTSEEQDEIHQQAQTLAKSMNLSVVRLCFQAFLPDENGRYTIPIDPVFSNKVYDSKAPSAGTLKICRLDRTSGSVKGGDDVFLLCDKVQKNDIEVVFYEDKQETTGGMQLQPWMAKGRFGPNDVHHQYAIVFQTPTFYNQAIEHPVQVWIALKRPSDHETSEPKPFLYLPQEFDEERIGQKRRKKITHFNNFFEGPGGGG

Consider “CCGATTAACATCACGTTTTTCCCTGATGTTAATCGGGTCTTGATTCGCTTGACGCTGCTG”, for which the binding signal with GST-Ap-NF-kB RHD was 3.81 z-score; in experiment [1], 4.59 z-score; in experiment [2], 6.7 z-score; in the experiment with GST-Co-NF-kB it was 5.98 z-score; with GST-Dm-Relish, 4.58 z-score; with GST-Aq-NF-kB it was 4.26 z-score.
Turning to “CCGATTAACATCAACCAATCCCCTGATGTTAATCGGGTCTTGATTCGCTTGACGCTGCTG”, the binding signal is 5.19 z-score in the experiment with GST-Ap-NF-kB RHD; 5.28 z-score in experiment [1]; 6.6 z-score in experiment [2]; 2.16 z-score with GST-Co-NF-kB; 2.29 z-score with GST-Dm-Relish; 3.86 z-score in the experiment with GST-Aq-NF-kB.
In the case of “CCGATTAACATCAGCCCCCCGTCTGATGTTAATCGGGTCTTGATTCGCTTGACGCTGCTG”, the binding signal with GST-Ap-NF-kB RHD came out at 3.16 z-score; in experiment [1], 2.22 z-score; in experiment [2], 1.71 z-score; with GST-Co-NF-kB, 3 z-score; with GST-Dm-Relish it was 3.83 z-score; in the experiment with GST-Aq-NF-kB it was 3.37 z-score.
In the case of “CCGATTAACATCAAATCCCCCCTTGATGTTAATCGGGTCTTGATTCGCTTGACGCTGCTG”, the binding signal with GST-Ap-NF-kB RHD was determined as 8.14 z-score; in experiment [1], 6.82 z-score; in experiment [2], 7.98 z-score; in the experiment with GST-Co-NF-kB, 6.62 z-score; in the experiment with GST-Dm-Relish, 7.95 z-score; with GST-Aq-NF-kB, 6.8 z-score.
On to “CCGATTAACATCAAAGTTTTCCCTGATGTTAATCGGGTCTTGATTCGCTTGACGCTGCTG”, for which the binding signal was 4.37 z-score in the experiment with GST-Ap-NF-kB RHD; 6.15 z-score in experiment [1]; 7.61 z-score in experiment [2]; 6.07 z-score with GST-Co-NF-kB; 2.47 z-score with GST-Dm-Relish; 4.93 z-score with GST-Aq-NF-kB.
“CCGATTAACATCAACCCCCCCCTTGATGTTAATCGGGTCTTGATTCGCTTGACGCTGCTG”: the binding signal is 4.76 z-score with GST-Ap-NF-kB RHD; 4 z-score in experiment [1]; 3.93 z-score in experiment [2]; 5.09 z-score in the experiment with GST-Co-NF-kB; 4.91 z-score in the experiment with GST-Dm-Relish; 4.47 z-score with GST-Aq-NF-kB.
Regarding “CCGATTAACATCAGGGGTAACACTGATGTTAATCGGGTCTTGATTCGCTTGACGCTGCTG”, the binding signal in the experiment with GST-Ap-NF-kB RHD came out at 1.82 z-score; in experiment [1] it was 1.03 z-score; in experiment [2], 1.27 z-score; with GST-Co-NF-kB, 4.28 z-score; with GST-Aq-NF-kB, 2.5 z-score.
For “CCGATTAACATCACATTTCCCCATGATGTTAATCGGGTCTTGATTCGCTTGACGCTGCTG”, the binding signal with GST-Ap-NF-kB RHD was 4.9 z-score; in experiment [1], 6.14 z-score; in experiment [2], 8.95 z-score; in the experiment with GST-Co-NF-kB, 7.21 z-score; with GST-Dm-Relish, 2.25 z-score; with GST-Aq-NF-kB, 3.87 z-score.
Take “CCGATTAACATCAGATTATCCCCTGATGTTAATCGGGTCTTGATTCGCTTGACGCTGCTG”: the binding signal in the experiment with GST-Ap-NF-kB RHD was determined as 5.35 z-score; in experiment [1] it was 6.05 z-score; in experiment [2], 6.87 z-score; with GST-Co-NF-kB, 5.37 z-score; in the experiment with GST-Dm-Relish, 2.63 z-score; in the experiment with GST-Aq-NF-kB, 4.98 z-score.
“CCGATTAACATCAAGGGAAAAATTGATGTTAATCGGGTCTTGATTCGCTTGACGCTGCTG”: the binding signal with GST-Ap-NF-kB RHD amounted to 3.76 z-score; in experiment [1] it was 6.35 z-score; in experiment [2] it was 7 z-score; with GST-Co-NF-kB, 5.22 z-score; with GST-Dm-Relish it was 1.89 z-score; with GST-Aq-NF-kB, 5.11 z-score.
Regarding “CCGATTAACATCACGGGATTTTCTGATGTTAATCGGGTCTTGATTCGCTTGACGCTGCTG”, the binding signal in the experiment with GST-Ap-NF-kB RHD is 5.11 z-score; in experiment [1], 4.77 z-score; in experiment [2], 4.15 z-score; with GST-Co-NF-kB, 1.98 z-score; with GST-Dm-Relish, 6.84 z-score; with GST-Aq-NF-kB, 5.2 z-score.
